In ChEMBL document CHEMBL1961873, “Compounds: GSK PKIS; Assays: Nanosyn kinase panel” (2012):

How the values were obtained:
[1] = target: Casein kinase I isoform gamma-2 (Homo sapiens) (UniProt P78368); conditions: at 1 µM
[2] = target: Casein kinase I isoform gamma-3 (Homo sapiens) (UniProt Q9Y6M4); conditions: at 0.1 µM
[3] = target: Casein kinase I isoform gamma-3 (Homo sapiens) (UniProt Q9Y6M4); conditions: at 1 µM
[4] = target: Cyclin-dependent kinase 1 (Homo sapiens) (UniProt P06493); conditions: at 0.1 µM
Cyclin-dependent kinase 1 (Homo sapiens), sequence (P06493 whole entry, looked up): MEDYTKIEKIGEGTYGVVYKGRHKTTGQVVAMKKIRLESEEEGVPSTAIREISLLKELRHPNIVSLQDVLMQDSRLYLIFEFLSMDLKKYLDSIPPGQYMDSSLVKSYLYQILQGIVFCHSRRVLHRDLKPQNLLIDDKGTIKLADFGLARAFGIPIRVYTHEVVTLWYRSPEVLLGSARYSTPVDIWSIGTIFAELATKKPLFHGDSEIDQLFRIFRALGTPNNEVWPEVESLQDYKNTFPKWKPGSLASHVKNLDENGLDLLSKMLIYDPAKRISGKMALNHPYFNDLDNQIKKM

[5] = target: Cyclin-dependent kinase 1 (Homo sapiens) (UniProt P06493); conditions: at 1 µM
[6] = target: Cyclin-dependent kinase 2 (Homo sapiens) (UniProt P24941); conditions: at 0.1 µM
[7] = target: Cyclin-dependent kinase 2 (Homo sapiens) (UniProt P24941); conditions: at 1 µM
[8] = target: Cyclin-dependent kinase 2 (Homo sapiens) (UniProt P24941); conditions: at 0.1 µM; remark: listed apart in the source
[9] = target: Cyclin-dependent kinase 2 (Homo sapiens) (UniProt P24941); conditions: at 1 µM; remark: listed apart in the source
[10] = target: T1, CDK3/Cyclin E (Homo sapiens) (UniProt P24864+Q00526); conditions: at 0.1 µM
T1 sequence (P24864 whole entry, looked up): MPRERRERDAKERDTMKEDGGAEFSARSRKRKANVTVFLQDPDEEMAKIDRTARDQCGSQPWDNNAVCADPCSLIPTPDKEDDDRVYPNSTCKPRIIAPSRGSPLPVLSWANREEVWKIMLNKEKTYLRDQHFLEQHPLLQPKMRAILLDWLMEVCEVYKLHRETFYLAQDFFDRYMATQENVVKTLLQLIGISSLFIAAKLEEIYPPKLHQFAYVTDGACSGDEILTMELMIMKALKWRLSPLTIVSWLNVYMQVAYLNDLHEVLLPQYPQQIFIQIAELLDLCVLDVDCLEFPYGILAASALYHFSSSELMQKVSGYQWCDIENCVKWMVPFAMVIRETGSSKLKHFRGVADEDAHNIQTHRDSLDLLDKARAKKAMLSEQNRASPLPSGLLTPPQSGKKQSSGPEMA
T1 sequence (Q00526 whole entry, looked up): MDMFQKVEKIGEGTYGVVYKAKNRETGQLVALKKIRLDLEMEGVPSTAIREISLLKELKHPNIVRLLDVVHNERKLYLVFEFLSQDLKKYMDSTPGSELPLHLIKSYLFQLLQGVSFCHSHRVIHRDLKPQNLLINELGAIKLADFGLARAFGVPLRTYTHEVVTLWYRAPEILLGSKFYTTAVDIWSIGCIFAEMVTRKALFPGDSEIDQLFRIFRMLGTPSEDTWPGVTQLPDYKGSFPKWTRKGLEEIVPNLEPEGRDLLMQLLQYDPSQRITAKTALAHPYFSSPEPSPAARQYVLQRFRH

[11] = target: T1, CDK3/Cyclin E (Homo sapiens); conditions: at 1 µM
[12] = target: Cyclin-dependent kinase 4 (Homo sapiens) (UniProt P11802); conditions: at 0.1 µM
Cyclin-dependent kinase 4 (Homo sapiens), sequence (P11802 whole entry): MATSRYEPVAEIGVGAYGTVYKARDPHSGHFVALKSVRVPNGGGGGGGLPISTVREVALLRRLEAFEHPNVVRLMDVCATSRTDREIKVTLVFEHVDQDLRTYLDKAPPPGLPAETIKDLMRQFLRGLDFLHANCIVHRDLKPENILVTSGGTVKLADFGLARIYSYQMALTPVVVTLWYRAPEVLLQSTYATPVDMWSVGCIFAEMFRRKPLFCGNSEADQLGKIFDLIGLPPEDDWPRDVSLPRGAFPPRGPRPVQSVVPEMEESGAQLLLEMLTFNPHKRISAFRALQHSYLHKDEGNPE

[13] = target: Cyclin-dependent kinase 4 (Homo sapiens) (UniProt P11802); conditions: at 1 µM
[14] = target: Cyclin-dependent kinase 5 (Homo sapiens) (UniProt Q00535); conditions: at 0.1 µM
Cyclin-dependent kinase 5 (Homo sapiens), sequence (Q00535 whole entry, looked up): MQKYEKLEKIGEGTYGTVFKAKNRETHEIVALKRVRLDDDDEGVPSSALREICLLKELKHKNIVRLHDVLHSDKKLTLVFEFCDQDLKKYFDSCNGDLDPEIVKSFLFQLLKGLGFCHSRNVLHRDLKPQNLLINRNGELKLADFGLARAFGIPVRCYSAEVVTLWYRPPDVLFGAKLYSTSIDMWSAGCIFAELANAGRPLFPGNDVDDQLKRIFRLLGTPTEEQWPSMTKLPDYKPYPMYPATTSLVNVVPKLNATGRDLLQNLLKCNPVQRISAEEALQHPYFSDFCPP

[15] = target: Cyclin-dependent kinase 5 (Homo sapiens) (UniProt Q00535); conditions: at 1 µM
[16] = target: Cyclin-dependent kinase 6 (Homo sapiens) (UniProt Q00534); conditions: at 0.1 µM
Cyclin-dependent kinase 6 (Homo sapiens), sequence (Q00534 whole entry): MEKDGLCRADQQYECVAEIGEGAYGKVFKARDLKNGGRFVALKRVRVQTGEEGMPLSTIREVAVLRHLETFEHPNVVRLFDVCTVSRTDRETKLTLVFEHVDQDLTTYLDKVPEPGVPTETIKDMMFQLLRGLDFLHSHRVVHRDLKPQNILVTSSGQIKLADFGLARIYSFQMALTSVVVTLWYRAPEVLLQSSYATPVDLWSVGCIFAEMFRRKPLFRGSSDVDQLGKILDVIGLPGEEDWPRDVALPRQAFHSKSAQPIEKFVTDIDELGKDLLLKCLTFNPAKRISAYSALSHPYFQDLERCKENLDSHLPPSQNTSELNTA

[17] = target: Cyclin-dependent kinase 6 (Homo sapiens) (UniProt Q00534); conditions: at 1 µM
[18] = target: Dual specificity protein kinase CLK2 (Homo sapiens) (UniProt P49760); conditions: at 0.1 µM
Dual specificity protein kinase CLK2 (Homo sapiens), sequence (P49760 whole entry, looked up): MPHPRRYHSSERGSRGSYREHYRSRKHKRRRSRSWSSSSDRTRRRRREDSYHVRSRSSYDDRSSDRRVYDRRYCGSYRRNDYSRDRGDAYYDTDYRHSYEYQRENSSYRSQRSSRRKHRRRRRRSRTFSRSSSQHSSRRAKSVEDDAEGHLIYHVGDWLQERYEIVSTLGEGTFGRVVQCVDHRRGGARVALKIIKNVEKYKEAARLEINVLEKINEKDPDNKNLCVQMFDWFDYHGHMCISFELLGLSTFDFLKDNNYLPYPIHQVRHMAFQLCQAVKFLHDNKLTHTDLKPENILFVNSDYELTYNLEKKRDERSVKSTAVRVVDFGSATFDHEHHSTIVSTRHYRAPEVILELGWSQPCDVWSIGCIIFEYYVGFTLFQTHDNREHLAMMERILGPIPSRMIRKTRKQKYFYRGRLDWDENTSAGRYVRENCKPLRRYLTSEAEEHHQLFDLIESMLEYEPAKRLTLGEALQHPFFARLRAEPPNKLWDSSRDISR

[19] = target: Dual specificity protein kinase CLK2 (Homo sapiens) (UniProt P49760); conditions: at 1 µM
[20] = target: Dual specificity protein kinase CLK3 (Homo sapiens) (UniProt P49761); conditions: at 0.1 µM
Dual specificity protein kinase CLK3 (Homo sapiens), sequence (P49761 whole entry, looked up): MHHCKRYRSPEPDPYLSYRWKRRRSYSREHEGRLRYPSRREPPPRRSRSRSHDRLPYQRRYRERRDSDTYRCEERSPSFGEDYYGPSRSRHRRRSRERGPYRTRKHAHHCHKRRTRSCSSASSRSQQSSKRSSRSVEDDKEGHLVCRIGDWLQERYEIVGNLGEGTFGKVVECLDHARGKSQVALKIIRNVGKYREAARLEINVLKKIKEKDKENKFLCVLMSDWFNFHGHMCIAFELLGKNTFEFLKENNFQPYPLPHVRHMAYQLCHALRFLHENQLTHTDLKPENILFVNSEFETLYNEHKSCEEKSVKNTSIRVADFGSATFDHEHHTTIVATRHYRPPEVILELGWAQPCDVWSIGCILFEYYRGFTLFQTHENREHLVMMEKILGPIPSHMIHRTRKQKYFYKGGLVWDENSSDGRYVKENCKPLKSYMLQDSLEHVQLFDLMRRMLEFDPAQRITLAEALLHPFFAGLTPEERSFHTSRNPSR

Casein kinase I isoform gamma-3 (Homo sapiens), sequence (Q9Y6M4 whole entry, looked up, canonical isoform): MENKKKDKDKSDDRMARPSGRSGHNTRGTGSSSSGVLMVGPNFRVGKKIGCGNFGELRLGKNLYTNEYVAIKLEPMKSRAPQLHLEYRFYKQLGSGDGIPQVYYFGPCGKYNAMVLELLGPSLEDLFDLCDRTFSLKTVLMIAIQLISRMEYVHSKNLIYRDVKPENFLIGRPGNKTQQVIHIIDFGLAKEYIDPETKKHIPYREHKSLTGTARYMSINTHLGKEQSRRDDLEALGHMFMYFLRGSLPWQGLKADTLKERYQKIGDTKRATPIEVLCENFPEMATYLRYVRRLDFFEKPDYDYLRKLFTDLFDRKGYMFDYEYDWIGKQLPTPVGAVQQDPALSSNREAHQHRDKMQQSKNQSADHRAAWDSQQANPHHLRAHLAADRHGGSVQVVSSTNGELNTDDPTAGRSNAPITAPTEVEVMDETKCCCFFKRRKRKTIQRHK
Casein kinase I isoform gamma-2 (Homo sapiens), sequence (P78368 whole entry, looked up, canonical isoform): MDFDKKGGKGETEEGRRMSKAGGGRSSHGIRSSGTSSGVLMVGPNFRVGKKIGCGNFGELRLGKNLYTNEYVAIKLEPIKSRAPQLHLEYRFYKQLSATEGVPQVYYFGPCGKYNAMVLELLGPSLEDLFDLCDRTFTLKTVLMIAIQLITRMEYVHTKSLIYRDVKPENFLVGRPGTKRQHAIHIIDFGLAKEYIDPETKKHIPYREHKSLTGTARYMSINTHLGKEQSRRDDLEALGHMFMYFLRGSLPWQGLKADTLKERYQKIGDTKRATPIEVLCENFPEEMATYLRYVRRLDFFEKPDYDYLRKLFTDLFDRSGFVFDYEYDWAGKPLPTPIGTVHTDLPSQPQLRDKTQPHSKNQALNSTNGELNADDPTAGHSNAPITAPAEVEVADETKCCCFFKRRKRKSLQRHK

Compound | inhibition [1] [%] | inhibition [2] [%] | inhibition [3] [%] | inhibition [4] [%] | inhibition [5] [%] | inhibition [6] [%] | inhibition [7] [%] | inhibition [8] [%] | inhibition [9] [%] | inhibition [10] [%] | inhibition [11] [%] | inhibition [12] [%] | inhibition [13] [%] | inhibition [14] [%] | inhibition [15] [%] | inhibition [16] [%] | inhibition [17] [%] | inhibition [18] [%] | inhibition [19] [%] | inhibition [20] [%]
Cc1ccc2c(c1)/C(=N/Nc1ccc(S(N)(=O)=O)cc1)C(=O)N2 | 0.86 | 1.81 | -0.55 | 3.51 | 23.4 | 27 | 69.6 | 35 | 74.2 | 14.9 | 57.3 | 1.36 | 16.9 | 9.16 | 45.2 | -2.12 | 36.9 | 1.98 | 3.06 | -1.33
COc1cc(Nc2nccc(-c3cnn4ncccc34)n2)cc(OC)c1 | 39.3 | 3.02 | 34.9 | 69.1 | 91.3 | 54.5 | 110 | 63.6 | 90 | 34.6 | 74.3 | 44.9 | 78.5 | 63 | 90.1 | 24.9 | 76.1 | 99.2 | 99.9 | 36.5
CCn1c(-c2nonc2N)nc2ccc(F)cc21 | 5.68 | 5.66 | 3.59 | 0.74 | 1.27 | 1.3 | 7.59 | 3.91 | 5.8 | 3.47 | -3.51 | 1.9 | 2.11 | 0.58 | 0.39 | 1.33 | 2.18 | 2.5 | 0.59 | 2.12
CCn1c(-c2nonc2N)nc2c(C#CC(C)(C)O)nc(OCCNC)cc21 | 6.19 | 2.99 | 1.61 | 3.65 | 2.4 | 3.96 | 3.53 | 2.75 | 5.28 | -3.05 | -2.48 | 5.94 | 6.73 | 1.64 | 1.77 | -0.39 | -2.07 | 1.52 | 3.81 | -0.84
CN(C)CCCn1c(-c2nonc2N)nc2cnccc21 | 4.54 | 1.5 | 3.26 | 1.58 | 2.19 | 2.53 | -3.59 | 4.53 | 6.13 | 4.24 | -0.71 | 3.12 | 4.13 | 1.36 | 1.99 | -4.78 | 1.95 | 2.66 | 2.51 | 1.05
NC(=O)c1sc(-n2cnc3ccccc32)cc1OCc1ccccc1Br | 5.04 | 2.52 | 3.56 | 4.32 | 6.19 | 7.43 | 5.68 | 4.88 | 8.08 | -2.25 | 0.26 | 6.61 | 8.04 | 3.59 | 8.58 | -3.6 | -1.95 | 1.89 | 5.2 | 0.83
CCCN1CCCC(c2ccc(Nc3nc(Nc4cc(F)ccc4C(N)=O)c4cc[nH]c4n3)c(OC)c2)C1 (stereo not given) | 78.6 | 44.3 | 83.5 | 0.12 | 2.76 | 2.13 | 10.8 | 3.57 | 8.67 | 4.8 | 0.01 | 3.53 | 12.1 | 0.43 | 5.92 | -2.09 | 8.41 | 67.3 | 93.8 | 4.01
NS(=O)(=O)c1ccc(-c2cc3ccncc3cc2OCc2ccccc2)cc1 | 3.43 | 1.53 | 4.76 | -0.03 | 0.11 | 1.51 | 2.11 | 1.41 | 1.57 | 4.12 | -0.11 | 2.12 | 0.84 | -0.11 | -1.18 | 3.37 | 2.89 | 0.98 | 2.04 | 1.44
COc1cc2ncnc(Nc3ccc(C)c(O)c3)c2cc1OC | 4.75 | 1.97 | 4.02 | 0.59 | 4.09 | 1.34 | 1.09 | 4.69 | 6.24 | 4.08 | -1.71 | 4.46 | 6.21 | 0.92 | 2.99 | -0.81 | 4.49 | 1.85 | 0.29 | 1.39
N#Cc1cccc(Nc2nccc(-c3cnn4ncccc34)n2)c1 | 41.4 | 8.75 | 43 | 83.8 | 89.2 | 89.8 | 121 | 82.3 | 87.2 | 76.7 | 99.9 | 71 | 83.7 | 80.3 | 87 | 61.9 | 84 | 98.9 | 96.9 | 56.7
NS(=O)(=O)c1cccc(-c2cc3ccncc3cc2OCc2ccccc2)c1 | 4.41 | 4.33 | 2.71 | 2.03 | 2.22 | 1.1 | 3.16 | 5.88 | 6.78 | 3.65 | 0.51 | 3.55 | 6.33 | 1.96 | 3.2 | -1.23 | 10.9 | 1.16 | 1.27 | 1.46
Cc1nc(-c2ccccc2)n2nc(NCCCN3CCOCC3)ncc12 | 2.19 | 1.6 | 1.78 | 1.76 | 2.4 | 2.24 | 2.48 | 2.24 | 4.68 | -1.66 | 0.9 | 4.19 | 15.2 | 0.75 | 2.62 | 13.8 | 52.7 | 3.46 | 10.1 | 0.04
Cc1ccc(C(=O)NC2CC2)cc1-c1ccc2[nH]ncc2c1 | -3.39 | -2.17 | -1.12 | 0.88 | 2.1 | 0.12 | 4.69 | -1.68 | 0.18 | -2.07 | 0.41 | -0.45 | 1.78 | 0.3 | 2.44 | -4.81 | -2.84 | -1 | 0.36 | -0.51
NS(=O)(=O)c1cccc(Nc2cc(-c3ccc(F)cc3)n[nH]2)c1 | 4.87 | 1.83 | 4.57 | 0.79 | 9.28 | 2.32 | 11.1 | 7.11 | 28.4 | 10.6 | 36.7 | 1.88 | 10 | 5.52 | 31.4 | 10.5 | 52.5 | 1.65 | 1 | 1.43
COc1cc(/C=N/Nc2ncnc3c2cnn3C(C)C)ccc1O | 0.8 | 1.47 | 2.79 | 11.8 | 47.9 | 7.48 | 46.5 | 6.02 | 32.4 | 6.53 | 27.6 | 3.37 | 18.7 | 10.4 | 46.2 | -4.82 | 9.96 | 3.4 | 23.2 | 5.21
CN(C)C(=O)O[C@@H]1CN[C@@H](C#Cc2cc3ncnc(Nc4ccc(OCc5cccc(F)c5)c(Cl)c4)c3s2)C1 | 5.93 | 0.73 | 5.49 | 0.38 | 0.19 | 0.82 | 7.43 | 0.72 | 1.06 | 3.66 | -1.66 | 2.09 | 1.46 | 0.54 | 1.24 | -6.37 | 0.91 | 0.95 | -0.08 | -0.16
O=C(Nc1ccc(Oc2ccc3[nH]c(NC(=O)c4ccco4)nc3c2)cc1)Nc1cc(C(F)(F)F)ccc1F | -2.38 | -2.82 | -2.32 | -5.04 | -3.69 | -3.1 | 3.18 | -4.34 | -4 | -0.43 | 0.77 | -4.32 | -2.74 | -4.37 | -4.57 | -1.5 | -3.48 | 0.35 | 0.71 | -3.23
CC(C)c1ccc2c(c1)NC(=O)/C2=N/Nc1ccc(S(N)(=O)=O)cc1 | 0.09 | 1.05 | 0.02 | 2.52 | 6.84 | 5.99 | 28.9 | 3.16 | 18.9 | 1.54 | 6.26 | 0.37 | 7.65 | 1.59 | 5.95 | 3.38 | 28.6 | -0.26 | -1.61 | -0.29
OCc1ccc(-c2nc(-c3ccccn3)c(-c3ccc4c(c3)OCO4)[nH]2)cc1 | 4.06 | 3.67 | 4.78 | 0.21 | 1.4 | 1.49 | -2.92 | 3.56 | 4.52 | 1.69 | 1.76 | 2.89 | 3.75 | 0.69 | 1.21 | -1 | 2.55 | 1.74 | 4.27 | 1.94
NS(=O)(=O)c1ccc(Nc2cc(-c3cccc(O)c3)n[nH]2)cc1 | 5.96 | 7.49 | 2.14 | 2.03 | 12.9 | 16.7 | 78.1 | 16.5 | 56 | 5.95 | 28.8 | 3.25 | 9.51 | 5.69 | 31.5 | 2.31 | 21.3 | 3.77 | 2.54 | 1.95
Cc1ccc(NC(=O)CC2CC2)cc1-c1ccc(C(=O)NCC2CC2)cc1 | 2.91 | 0.5 | 2.08 | -0.23 | 0.76 | -1.15 | -1.13 | 1.18 | 2.92 | 1.73 | -2.46 | 1.69 | 2.18 | 0.04 | 0.76 | 1.72 | 1.87 | 0.47 | 0.08 | 1.44
Nc1ccc(C#Cc2cncnc2Nc2ccc(OCc3cccc(F)c3)c(Cl)c2)cc1 | 2.65 | 2.45 | 2.75 | 1.11 | 1.87 | 1.4 | 1.57 | 2.14 | 3.31 | -0.93 | -1.01 | 1.19 | 3.75 | 0.23 | 1.65 | -2.6 | 0.37 | 0.14 | -1.31 | 0.75
COC(=O)c1cncc(/C=C/c2c(C)cc(O)cc2C)c1 | 3.31 | 2.67 | 3.39 | 0.78 | 3.13 | 2.61 | 4.42 | 3.33 | 5.75 | 1.45 | -1.29 | 2.45 | 3.9 | 1.02 | 3.28 | 4.33 | 4.14 | -0.85 | 2.84 | 2.11
Nc1nccc(C#Cc2cncnc2Nc2ccc(OCc3cccc(F)c3)c(Cl)c2)n1 | 3.89 | 3.42 | 3.02 | 0.61 | 2.58 | 1.73 | 1.37 | 3.74 | 5.25 | 1.09 | 0.78 | 3.03 | 4.61 | 1.09 | 1.9 | 3.61 | 2.5 | 2.79 | 14.2 | 1.85
CS(=O)(=O)CCNCc1nc(-c2ccc3ncnc(Nc4ccc(OCc5cccc(C(F)(F)F)c5)cc4)c3c2)cs1 | 1.13 | 0.51 | -0.03 | 2.33 | 2.13 | 1.96 | -0.45 | 1.42 | 0.41 | -1.59 | -0.52 | 4.15 | 3.83 | 0.46 | -0.01 | -2.37 | 3.31 | -2.75 | 1.02 | 0.04
COc1cccc(-n2ncc3c(N/N=C/c4ccc(S(C)(=O)=O)cc4)ncnc32)c1 | -0.73 | -4.22 | -2.43 | 26.2 | 64 | 32.1 | 68 | 7.18 | 41.6 | 4.38 | 20.8 | 0.01 | 20.4 | 21 | 59.2 | 0.78 | 25.6 | 8.7 | 18.4 | -0.53
